# Bioassay records from PubChem.
# Sampled rows, rich in hits. Any-hit rate of the full collection: about 7.7%.
# FMDV inh – High Throughput Screening for Foot and Mouth Disease Virus Antivirals; hit rate 1.2% among 410,000; Potency, µM (series often up to 57.9 µM), without a hit: at the highest dose activity change, negative = inhibition, actives largely listed as inhibitors; FMDV antiviral cell-based qHTS; calls by dose curve; tested in HEK293T cells; also: read-out not given here; potency is read from the fitted curve at half-maximal effect; nearly all actives have a fitted effect of over 45% in size
# Tb PYK inh – qHTS of Trypanosoma Brucei Inhibitors; pyruvate kinase (Trypanosoma brucei), Q57TT1; TbPYK enzyme, Kinase-Glo Plus ATP luminescence, 45 min; Potency, µM (doses to about 76.8 µM), for the others: at the highest dose activity, negative = inhibition, actives largely listed as inhibitors; hit rate 0.12% among 410,000; also: potency is read from the fitted curve at half-maximal effect; nearly all actives have a fitted effect of over 50% in size
#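 ADP (130 uM final) triggers the TbPYK reaction after compound addition; incubation is 45 min at room temperature. Kinase-Glo Plus is then added and luminescence imaged. Normalized data are fitted to concentration-effect curves.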
# RE007 growth inh – qHTS Assay for Inhibitors of the HIV-1 protein Vpr; hit rate 0.21% among 360,000; Potency, µM (top dose mostly 92.2 µM), without a hit: at the highest dose activity change, negative = less growth, most hits filed as inhibitors; S. pombe RE007 Vpr strain, BacTiter-Glo ATP luminescence, 24 h; active = well fitted falling curve with a large enough effect; inconclusive = small, poorly fitted or top-dose-only effect; inactive = no such curve, though single readings can be large or run the other way; also: potency is read from the fitted curve at half-maximal effect; nearly all actives have a fitted effect of over 50% in size
#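 Fission yeast RE007 carrying one integrated HIV-1 vpr copy, seeded at OD 0.01 in PMG+AL medium with 23 nL pinned compound. Grown 24 h at 30 degrees; viability read by BacTiter-Glo luminescence after 5 min.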
# Giardia FBPA inh – qHTS Assay for Inhibitors of Fructose-1,6-bisphosphate Aldolase from Giardia Lamblia. purified Giardia FBPA. Potency, µM (titrated, usually from 59.6 µM), for the others: at the highest dose activity, negative = inhibition, hits mostly inhibitors. hit rate 0.71% among 290,000; also: potency is read from the fitted curve at half-maximal effect; nearly all actives have a fitted effect of over 55% in size
# Target sequence (A8B2U2 whole entry, looked up): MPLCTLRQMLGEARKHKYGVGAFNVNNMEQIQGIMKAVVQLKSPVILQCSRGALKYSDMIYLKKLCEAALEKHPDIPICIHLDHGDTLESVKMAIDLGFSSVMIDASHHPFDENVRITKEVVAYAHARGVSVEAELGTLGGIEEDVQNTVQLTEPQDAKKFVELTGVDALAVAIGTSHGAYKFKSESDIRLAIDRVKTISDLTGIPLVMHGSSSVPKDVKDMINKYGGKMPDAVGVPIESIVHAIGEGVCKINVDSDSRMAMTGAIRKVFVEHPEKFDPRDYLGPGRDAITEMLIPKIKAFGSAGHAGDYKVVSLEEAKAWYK
#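 Giardia FBPA (40 nM reagent) was preincubated 10 min at RT with compound (up to 57.5 uM final), then substrate plus GAPDH/TPI/NAD/arsenate coupling system with diaphorase/resazurin was added; resorufin fluorescence (525/598 nm) was read after 20 min.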
# HCMV antiviral – qHTS Assay for inhibitors of the human cytomegalovirus (HCMV); HFF cells, HCMV-luciferase reporter, 72 h; hits give low values; hit rate 4.5% among 410,000; activity change, negative = inhibition, % at 57.5 µM; in the data active = activity change below about -60%; inconclusive = no clear call, values can overlap the other calls; inactive = above about -39%
#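 Screen run at 2 compound doses on HFFs infected with reporter HCMV, MOI 1 PFU/cell. Luciferase activity from cell lysates at 72 h post infection gave inhibition relative to buffer-only and Salinomycin wells.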
# Sm TGR inh – qHTS Assay for the Inhibitors of Schistosoma Mansoni Peroxiredoxins; Schistosoma mansoni thioredoxin glutathione reductase (TGR), Q962Y6; purified TGR, DTNB reduction, TNB absorbance 405 nm; Potency, µM (doses to about 114 µM), for the others: top-dose activity change, negative = inhibition, actives largely listed as inhibitors; hit rate 3% among 360,000; AID 485364, 2010; also: potency is read from the fitted curve at half-maximal effect; nearly all actives have a fitted effect of over 60% in size
#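 Kinetic colorimetric format: TGR-catalysed, NADPH-driven DTNB reduction monitored via TNB absorbance. Enzyme dispensed at 20 nM; compound exposure 15 min at room temperature before reaction start.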
# An asterisk follows results filed as active; ? = inconclusive; / = no result shown; + = active, no number; [ ] = another dose, or the depositor's remark. Unless noted, calls follow the shape of the dose curve; as a rule, active = well fitted curve in the direction sought with a large enough effect; inconclusive = small, poorly fitted or top-dose-only effect, or another doubt; inactive = no such curve, though single readings can be large; an effect the other way counts as inactive or inconclusive. % is scaled to controls: 0 for no effect and ±100 for the full control effect.
SMILES,FMDV inh,Tb PYK inh,RE007 growth inh,Giardia FBPA inh,HCMV antiviral,Sm TGR inh
O=C(Nc1nnc(-c2ccc(Cl)cc2)o1)c1cccc(N2C(=O)CCC2=O)c1,2%,-4%,-10%,27%,-13,-15%
O=S(=O)(c1ccccc1)N1CCN(Cc2ccccc2)CC1,-11%,-3%,3%,-5%,-5,-7%
COc1ccccc1CNc1ncnc2sc(C(=O)N(C)C(C)C)c(C)c12,-11%,/,/,/,/,/
CCOC(=O)c1cccn1C1C(=O)N(Cc2ccc(C(F)(F)F)cc2)c2ccc(OC)cc21 (configuration not stated),/,/,/,/,-9,/
COc1ccc(Cl)cc1NC(=O)c1c(NCc2ccc(C)o2)sc2c1CCCC2,-19%,?,/,/,25,28µM*
FC(F)(F)c1ccccc1CN1CCC(Cc2ccccc2)CC1,-16%,5%,13%,?,-7,-33%
O=[N+]([O-])CC(=Nc1ccc(Cl)cc1)N/N=C\c1oc(O)c2ccccc12,57%,1%,6%,-12%,79,13µM*
COc1ccc2c(c1)CCc1c-2nc2ccccc2c1N1CCOCC1,14%,-3%,-14%,?,22,40µM*
O=C(O)CCSc1nnc(-c2ccc3c(c2)OCO3)o1,-15%,-10%,-13%,15%,-75*,-26%
CC(C)c1ccc(NC(=O)CCCN2C(=S)NC(C)(C)CC2C)cc1 (configuration not stated),12%,2%,-1%,9%,-86*,17%
Cn1c(=O)c(=O)n(C)c2cc(N3CCCCC3)c(NS(=O)(=O)c3ccc([N+](=O)[O-])cc3)cc21,5%,4%,0%,/,+,?
CNC(=S)N(Cc1cccs1)Cc1cc2cc(OC)ccc2[nH]c1=O,?,3%,-18%,1%,3,-1%
O=c1[nH]c2ccccc2n1C1CCN(C(c2cc3ccccc3o2)c2nnnn2-c2ccc3c(c2)OCCO3)CC1 (configuration not stated),35µM*,5%,7%,/,-99*,/
Cn1c(=O)n(CC(=O)O)c(=O)c2c1nc1n2CCCN1c1ccc(Cl)cc1,0%,-8%,/,/,-28,2%
Cc1cc(C)c(C(=O)NC2CCCc3c2cnn3-c2cccc(C)c2C)o1 (configuration not stated),-17%,3%,12%,/,-74*,10%
CC[N+](CC)(CC)CCOC(=O)C(C1CCCC1)C1CCCC1,/,-2%,/,/,/,/
COc1ccccc1NC(=S)N=Nc1c(O)[nH]c2ccc(Br)cc12,-22%,-2%,0%,-4%,-67*,-11%
CCc1nc(C)cn1S(=O)(=O)c1cc(C)c(OC)c(C)c1C,-28%,2%,-1%,-1%,-76*,0%
Cc1cc2oc(C(=O)Nc3ccc(S(=O)(=O)N4CCC(C)CC4)cc3)cc(=O)c2cc1C,-19%,1%,/,/,16,2%
COc1ccc(C(=O)CCc2ccc(OC)c(OC)c2)cc1,-13%,-1%,36%,/,-80*,/
Cc1c(Cl)cccc1NC(=O)c1cc2nc(-c3ccc4c(c3)OCO4)cc(C(F)(F)F)n2n1,-8%,1%,/,/,-7,-2%
O=c1[nH]c(/C=C\c2cccnc2)c([N+](=O)[O-])c(=O)[nH]1,-1%,5%,-3%,12%,14,-24%
Cc1ccc(CN(Cc2ccco2)c2cnc(S(C)(=O)=O)nc2C(=O)Nc2ccccc2Br)o1,-26%,-2%,/,/,-16,-25%
CCc1ccc(CNC(=O)c2cnc3sc(N4CCCC4)nn3c2=O)cc1,-13%,4%,/,/,17,0%
CC1CCCN(CCOCCOc2ccc(Br)cc2Cl)C1 (configuration not stated),?,0%,-11%,-19%,-64*,7%
SMILES,FMDV inh,Tb PYK inh,RE007 growth inh,Giardia FBPA inh,HCMV antiviral,Sm TGR inh
CCCCN(CC)CCNc1ncnc2onc(-c3ccc(Cl)cc3)c12,-4%,-13%,/,/,-18,-5%
Cc1ccc(NC(=O)Nc2nnc(SCC(=O)N(C(C)C)C(C)C)s2)cc1,0%,0%,/,/,-80*,3%
Cc1cccc(CNC(=O)Cc2ccc(NC(=O)N3CCCCc4ccccc43)cc2)c1,0%,1%,/,/,33,0%
Cc1nc(-c2ccc(C(=O)Nc3ccccc3F)cc2)cs1,8.9µM*,?,-9%,0%,-70*,0%
COCc1c(C(=O)N2CCC(c3ccccc3)CC2)cnn1-c1nccc(-c2cc(C)sc2C)n1,30%,/,/,/,/,/
O=C(NC(=S)Nc1ccc(CN2CCCCC2)cc1)c1ccco1,17%,-1%,-1%,-30%,-31,/
CCOC(=O)c1ccccc1NC(=O)/C=C/C(=O)O,-23%,-14%,-19%,5%,7,?
O=C(Nc1ccccn1)C1CCN(S(=O)(=O)c2ccc3ccccc3c2)CC1,-18%,0%,2%,/,-26,19%
COCCn1c(C)cc(O)c(C(c2ccccc2)N2CCCCC2)c1=O (configuration not stated),-21%,1%,/,/,?,-3%
O=C(Nc1cccc2c1CCCC2)c1cc([N+](=O)[O-])ccc1Cl,?,12%,-25%,3%,-105*,-24%
CCCOc1ccc(-c2nc(C#N)c(N3CCN(C)CC3)o2)cc1,-15%,-1%,-22%,0%,-2,-5%
COCc1cc(C)nc(NCCO)c1C#N,-5%,-4%,-11%,4%,59,0%
OC1(c2ccc3c(c2)CN(Cc2nccs2)CCO3)CCN(c2ccccc2F)CC1,-15%,/,/,/,/,/
